SMILES strings stand for the structures. The panel holds about 83,000 compounds, 20% with a hit somewhere; the sample as a whole holds those more often.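 Values shown are percent growth following 48 h exposure of cells in 96-well plates to a single concentration of compound; below 10 was considered active.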 Values without a mark were called inactive. Activity calls are given as the source filed them.

The first assay relates to NCI-H522 lung. Kind of assay: NCI-60 one-dose screen, 48 h (100 = growth as untreated, 0 = no growth, -100 = all killed). The conditions noted are these: 10 µM unless noted.
For `COc1ccc(-c2cn(-c3ccccc3)c(-c3ccccc3)n2)cc1OC`, the growth was 75.4%.

Regarding `O=c1ccn(C2OC(CO)C(O)C2F)c(=O)[nH]1` (centres undefined), the growth is 109%.

In the case of `c1ccc(N2CCN(c3nncc4ccccc34)CC2)nc1`, the growth was 99.4%.

With `CCOc1ccccc1C(=O)OCC(=O)Nc1cccc(S(=O)(=O)N(C)C)c1`, the growth is 95.1%.

For `O=[N+]([O-])c1ccc(N/N=C\c2ccccc2[N+](=O)[O-])nc1`, the growth is 97.5%.

Consider `O[C@@H]1Cc2ccc3ccccc3c2N[C@H](c2ccoc2)C1`, for which the growth was 94.8%.

As to `CCOC(=O)/C=C(/C)Sc1cc(O)c2ccccc2c1O`, the growth is 12.7%.

Consider `CCc1ccc(CCN2C(=O)c3ccccc3C2=O)nc1`, for which the growth is 118%.

On to `O=C1C(=O)c2ccc(Br)cc2-c2cc(Br)ccc21`, for which the growth was 0.737% (active).

Turning to `COc1cc(/C=C/C(=O)N2CCN(C(=O)/C=C/c3ccccc3)CC2)cc(OC)c1OC`, the growth is 92.7%.

As to `Cc1nn(-c2ccc(Cl)cc2)c2nc3c(nc12)C(=O)c1ccccc1-3`, the growth was 60.7%.

As to `COc1cc(C2NC(c3ccc(Cl)cc3)C(C)/C(=N/NC(N)=S)C2C)cc(OC)c1OC` (centres undefined), the growth is 65.6%.

Take `COC(=O)c1ccc2c(c1)nc(-c1ccc(O)c(OC)c1)n2-c1cc(C(C)(C)C)[nH]n1`: the growth is 78.7%.

For `COC(=O)[C@]1(C(C)C)N[C@H](c2cn(-c3ccccc3)nc2-c2ccccc2)[C@@H]2C(=O)N(c3ccc(Cl)cc3)C(=O)[C@@H]21`, the growth was 81.4%.

`C[n+]1c2ccccc2c(NC2CCNCC2)c2[nH]c3ccccc3c21`: the growth was -73.2% (active).

With `COc1cc2c(cc1OCCCCCn1c(-c3ccc(OCc4ccccc4)cc3)nc3cc(N4CCOCC4)ccc31)N=C[C@@H]1CCCN1C2=O`, the growth was -4.59% (active).

As for `CSc1nnc(C2=CC(=O)c3ccccc3C2=O)n1-c1ccccc1`, the growth was 64.5%.

As to `COc1cccc2c1O/C(=C\c1c([N+](=O)[O-])ncn1C)C2=O`, the growth is 84.3%.

`CCC1=C(c2ccc(OC)cc2)C(C)(C)Oc2c1ccc(O)c2CN1CCCC1`: the growth is 30.4%.

For `CCCCn1c(Cc2ccc(Cl)cc2)nc2cc(OC)c(OC)cc2c1=O`, the growth was 71.6%.

In the case of `ClC1C2CC(c3ccccc32)C1Cl` (centres undefined), the growth was 100%.

As to `CC(c1ccccn1)C(C)(O)C(C)c1ccccn1` (centres undefined), the growth is 112%.

For `O=C(Nc1ccccc1Cl)c1cnc2ccc(C3CCNCC3)cn12`, the growth is 2.54% (active).

Regarding `O=C(OCCBr)c1ccc(Cl)c([N+](=O)[O-])c1`, the growth was 8.61% (active).

As for `CO[C@H]1/C=C/O[C@@]2(C)Oc3c(C)c(O)c4c(O)c(c(/C=N/N5CCN(C)CC5)c(O)c4c3C2=O)NC(=O)/C(C)=C\C=C\C(C)[C@H](O)[C@@H](C)[C@@H](O)[C@@H](C)[C@@H](OC(C)=O)[C@@H]1C` (some centres undefined), the growth was 105%.

Consider `CC(=O)c1nc2ccccc2n1CCn1cc(CC(N)C(=O)O)c2ccccc21` (centres undefined), for which the growth was 96.9%.

For the molecule `CCCCCCOc1ccc(/C=N/NC(N)=S)cc1`, the growth is -64% (active).

Turning to `Cc1ccccc1NC(=O)c1cc2ccccc2cc1O`, the growth was 12.2%.

In the case of `CC[C@]1(O)CC2CN(CCc3c([nH]c4ccccc34)[C@@](C(=O)OC)(c3cc4c(cc3OC)N(C)[C@H]3[C@@](O)(C(=O)OC)[C@H](OC(C)=O)[C@]5(CC)C=CCN6CC[C@]43[C@@H]65)C2)C1` (some centres undefined), the growth is -17.9% (active).

On to `CN(C)c1ccc(/C=C(\C#N)c2nc3ccccc3c(=O)[nH]2)cc1`, for which the growth is 84.2%.

Consider `CC(=O)c1cc(C(=O)c2ccc3c(c2)Sc2ccccc2N3)c2c(C)cc(C)cn12`, for which the growth is -31.2% (active).

As for `CCn1c2ccccc2c2ccc(C(C)=O)cc21`, the growth was 96.6%.

In the case of `Clc1ncn[nH]1`, the growth is 94.9%.

For `Cc1cc(N2CCOCC2)nc(N2CCOCC2)n1`, the growth was 78.6%.

On to `Oc1ccc(Cc2ccc(O)c(C3CC(c4ccc(Cl)cc4)=NN3)c2)cc1C1CC(c2ccc(Cl)cc2)=NN1` (centres undefined), for which the growth was -6.56% (active).

`c1cncc(CNc2ccccc2-c2nnc(Nc3ccc4c(c3)OCO4)o2)c1`: the growth was 3.02% (active).

On to `COc1cc2c(C#N)n3c(c2cc1OC)C(=O)C(c1ccccc1)Oc1ccccc1-3` (centres undefined), for which the growth is -32.4% (active).

In another assay the test system is A549/ATCC NSCLC. The assay is described as above. Conditions: 10 µM unless noted.
As for `COc1ccc(-c2cn(-c3ccccc3)c(-c3ccccc3)n2)cc1OC`, the growth was 85.8%.

For `O=c1ccn(C2OC(CO)C(O)C2F)c(=O)[nH]1` (centres undefined), the growth was 109%.

As to `c1ccc(N2CCN(c3nncc4ccccc34)CC2)nc1`, the growth was 100%.

For the molecule `CCOc1ccccc1C(=O)OCC(=O)Nc1cccc(S(=O)(=O)N(C)C)c1`, the growth is 87.8%.

With `O=[N+]([O-])c1ccc(N/N=C\c2ccccc2[N+](=O)[O-])nc1`, the growth is 92.2%.

On to `O[C@@H]1Cc2ccc3ccccc3c2N[C@H](c2ccoc2)C1`, for which the growth is 100%.

As to `CCOC(=O)/C=C(/C)Sc1cc(O)c2ccccc2c1O`, the growth is -34.1% (active).

As to `CCc1ccc(CCN2C(=O)c3ccccc3C2=O)nc1`, the growth is 106%.

Turning to `O=C1C(=O)c2ccc(Br)cc2-c2cc(Br)ccc21`, the growth is 89.7%.

As to `COc1cc(/C=C/C(=O)N2CCN(C(=O)/C=C/c3ccccc3)CC2)cc(OC)c1OC`, the growth was 99.8%.

As to `Cc1nn(-c2ccc(Cl)cc2)c2nc3c(nc12)C(=O)c1ccccc1-3`, the growth was 55.8%.

Consider `COc1cc(C2NC(c3ccc(Cl)cc3)C(C)/C(=N/NC(N)=S)C2C)cc(OC)c1OC` (centres undefined), for which the growth was 94.9%.

Take `COC(=O)c1ccc2c(c1)nc(-c1ccc(O)c(OC)c1)n2-c1cc(C(C)(C)C)[nH]n1`: the growth is 87.9%.

Take `COC(=O)[C@]1(C(C)C)N[C@H](c2cn(-c3ccccc3)nc2-c2ccccc2)[C@@H]2C(=O)N(c3ccc(Cl)cc3)C(=O)[C@@H]21`: the growth is 101%.

On to `C[n+]1c2ccccc2c(NC2CCNCC2)c2[nH]c3ccccc3c21`, for which the growth was 1.98% (active).

Consider `COc1cc2c(cc1OCCCCCn1c(-c3ccc(OCc4ccccc4)cc3)nc3cc(N4CCOCC4)ccc31)N=C[C@@H]1CCCN1C2=O`, for which the growth was 6.91% (active).

As to `CSc1nnc(C2=CC(=O)c3ccccc3C2=O)n1-c1ccccc1`, the growth was 76.3%.

With `COc1cccc2c1O/C(=C\c1c([N+](=O)[O-])ncn1C)C2=O`, the growth is 99.8%.

Consider `CCC1=C(c2ccc(OC)cc2)C(C)(C)Oc2c1ccc(O)c2CN1CCCC1`, for which the growth is 67.1%.

With `CCCCn1c(Cc2ccc(Cl)cc2)nc2cc(OC)c(OC)cc2c1=O`, the growth is 66.3%.

For `ClC1C2CC(c3ccccc32)C1Cl` (centres undefined), the growth was 110%.

Regarding `CC(c1ccccn1)C(C)(O)C(C)c1ccccn1` (centres undefined), the growth is 106%.

With `O=C(Nc1ccccc1Cl)c1cnc2ccc(C3CCNCC3)cn12`, the growth is 66.7%.

As for `O=C(OCCBr)c1ccc(Cl)c([N+](=O)[O-])c1`, the growth is 104%.

On to `CO[C@H]1/C=C/O[C@@]2(C)Oc3c(C)c(O)c4c(O)c(c(/C=N/N5CCN(C)CC5)c(O)c4c3C2=O)NC(=O)/C(C)=C\C=C\C(C)[C@H](O)[C@@H](C)[C@@H](O)[C@@H](C)[C@@H](OC(C)=O)[C@@H]1C` (some centres undefined), for which the growth was 97.1%.

Regarding `CC(=O)c1nc2ccccc2n1CCn1cc(CC(N)C(=O)O)c2ccccc21` (centres undefined), the growth was 103%.

With `CCCCCCOc1ccc(/C=N/NC(N)=S)cc1`, the growth is 88.3%.

Turning to `Cc1ccccc1NC(=O)c1cc2ccccc2cc1O`, the growth is 39.3%.

On to `CC[C@]1(O)CC2CN(CCc3c([nH]c4ccccc34)[C@@](C(=O)OC)(c3cc4c(cc3OC)N(C)[C@H]3[C@@](O)(C(=O)OC)[C@H](OC(C)=O)[C@]5(CC)C=CCN6CC[C@]43[C@@H]65)C2)C1` (some centres undefined), for which the growth was 17.2%.

For the molecule `CN(C)c1ccc(/C=C(\C#N)c2nc3ccccc3c(=O)[nH]2)cc1`, the growth was 99.5%.

Take `CC(=O)c1cc(C(=O)c2ccc3c(c2)Sc2ccccc2N3)c2c(C)cc(C)cn12`: the growth is 3.95% (active).

In the case of `CCn1c2ccccc2c2ccc(C(C)=O)cc21`, the growth was 103%.

On to `Clc1ncn[nH]1`, for which the growth was 98.1%.

For the molecule `Cc1cc(N2CCOCC2)nc(N2CCOCC2)n1`, the growth is 98.1%.

Turning to `Oc1ccc(Cc2ccc(O)c(C3CC(c4ccc(Cl)cc4)=NN3)c2)cc1C1CC(c2ccc(Cl)cc2)=NN1` (centres undefined), the growth is 14.7%.

As for `c1cncc(CNc2ccccc2-c2nnc(Nc3ccc4c(c3)OCO4)o2)c1`, the growth is 20%.

On to `COc1cc2c(C#N)n3c(c2cc1OC)C(=O)C(c1ccccc1)Oc1ccccc1-3` (centres undefined), for which the growth was 11.5%.

Source of the values: PubChem BioAssay (NCI).
